Test results as given in the supplement of paper PMC11417369.
In all, about 25,000 sequences were measured (“ln(normalized median fluorescence intensity)”: median about 6.7, highest 2% from about 10 on). The sample holds the highest values, similar sequences and a random draw of the others, so the mix is not that of the screen.

Tested on: PfHDP1 homeodomain (GST-tagged)
Test: gcPBM binding intensity (ln(normalized median fluorescence intensity)); higher = stronger DNA binding
Summary of the method: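 In this array assay, P. falciparum DNA-binding domains with a GST tag, expressed in E. coli, were applied for 1 h to primer-extended double-stranded 36-bp intergenic genomic probes and negative controls on an Agilent 4 × 180k array. Bound protein was visualised with Alexa488 anti-GST antibody at 488 nm. Binding intensity is the highest Masliner-normalised natural-log median intensity across replicate spots of either probe orientation.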

Sequence	gcPBM binding intensity (ln)
TTTTTTTCAATATTTGCACACGATTAAAATATTTAA [CACACA_site5266]	10.6
AAAGTAAAAAAAAAAACATGCACATATTTACTTTAT [TGCATGCA_site849]	7.94
TATATATTTCAATAATGTACATATAATATATATATT [XGTACX_site4124]	6.6
GTATAAAAATTTAGGAGTACAATATATTTATAATAT [XGTACX_site2127]	6.5
TTGTACATCTTTTGCACACGTAATGTTATTATAATA [CACACA_site1258]	10.7
TGTATTAAATTTTGAACACACAAAATAAAACATATA [CACACA_site1672]	6.54
AAAGAAATGAAATATACACACATACCTATATACATA [CACACA_site7817]	6.63
TATATTTTATATATGGTGCAACTTTTATTTAAATAA	10.7
GTTATATTTTTTTATACACACTGGAATATATAAATA [CACACA_site4282]	6.76
CATATACTTCTGTGCACACGAATATTTTTCTTCTTC [CACACA_site1407]	11.2
TTTTTTTTTAAAGAAAATAAAAATATGTACTTGACA [CACACA_negctrl_site1113]	6.05
TTTCGTAATATGCGTGTGCACAATGAGTCCATATCT	10.9
CCATTTGATAATAATGCACACCACATATATTTATAT [CACACA_site9002]	10.1
TGCACAAAATTATGCACACACCTAAAATTAATTTTT [CACACA_site5596]	10.8
TATCAAAATAAATGCACACAAATTGCACATATCTAT [CACACA_site1097]	10.7
TCTTTTAACACATGTGATATTATTTAATAACAATAA [CACACA_negctrl_site339]	6.51
AATGCTATCATTAATGCACACATTTAAACTTAATAT [CACACA_site5878]	10.6
ATTATGTATATAAATTAACACACATATGTGGTTAAT [CACACA_site9028]	6.37
GTTTATGTATTATTATGTACGTATCATAATATATAT [XGTACX_site2385]	6.87
TGTGCCCAAAATTATGCACACACCTAAAATTAATTT [CACACA_site2914]	10.5

Sequence	gcPBM binding intensity (ln)
AACAAACACAGACACACACACACACCCAAATGATTA [CACACA_site2431]	6.98
TATTATAATATTTATACACACATAATTTTGATAAAT [CACACA_site583]	6.45
ATGTATGTATAATATACACACTCACAAGCATTCAAA [CACACA_site4306]	6.75
CAAAATATTTTTATAACACACATATATATAATGTGC [CACACA_site4767]	6.52
TTGGGTATTTTGTGCGCACACACATGCAAAAAGAAA [CACACA_site8299]	9.63
TATATAATCGAGTGCACACACAAAAAAAAAGTGAAC [CACACA_site1483]	10.4
TTTTTTTTTTTTTGCACACACATATATAAATATATA [CACACA_site3949]	9.41
CTTTTTTTTTGATGTTGTACATATATATTATATAAT [XGTACX_site1321]	6.9
ACCCAATTTTTTAGTACACACATATAAATATATAAA [CACACA_site4944]	6.86
GTACACCTATAATATACACACAACAAATATGCACAT [CACACA_site6603]	10.2
TTTATTAAAATATTCTCACACACCAAAATATGTATG [CACACA_site932]	6.42
AAGGTATGATTAATCACACACATAAATATATATACA [CACACA_site2658]	6.67
TTATTTGAACAATATGCACACATTTTATTTATTTTA [CACACA_site3420]	10.1
AAAAAAAAAAAAAGCACACACACATATGTGTATATA [CACACA_site8225]	6.86
GTTTACTAATATTGCACACGAATATGAAAAAGAGAA [CACACA_site2897]	10.6
AAAATTTAATATAATGCACACATAAAACAAAAACAA [CACACA_site8071]	9.14
TTTATATATAAATATATATATATATATATATATATA [TGCATGCA_negctrl_site121]	9.28
ATGAGTGCACAAATATATATATATATATATATATAT [CACACA_negctrl_site404]	10.7
TTTATTTATTATTAAAGTACTAAATTATATTATTAT [XGTACX_site2565]	5.95
GCTAAACAATAGTTTGCACACAATTTAAATATATAT [CACACA_site193]	10.3

Sequence	gcPBM binding intensity (ln)
TATATATAATTTTATACATGCACATATTATATATAT [TGCATGCA_site1036]	8.4
TATAATAATACTTATTGTACTATTAGTTTAATTCAT [XGTACX_site6638]	6.15
TGGCACTAAAAAAATAAACACACAGATTTATATAAT [CACACA_site8386]	6.51
AAAAGGAACGGACACACACACATATATATATATATA [CACACA_site5894]	9.45
ATTTGCTCACAAGAAGCACACAAAAAAAGAAAAAAA [CACACA_site9338]	7.34
TTTATTATATGCACACGTACATATAATATATATATA [XGTACX_site4108]	10.8
ATAAACAAAAAAAAAAAATATATCAATATATATATA [CACACA_negctrl_site299]	8.7
TATCTGTATTTATTCACACATATAAAATATAATTAA [CACACA_site5560]	6.36
AGCATTTTTCATTTTGCACACATGTTTTATGGGTAT [CACACA_site5839]	10.5
CCTATAAAACCATATACACACATATAAATAAAAAAA [CACACA_site7809]	6.58
TATGCACCCAGACACACACACACAACTAAAAAATAA [CACACA_site2567]	8.1
ATATAGAATATATTAACATGCAATAAGTAAAGGGGG [TGCATGCA_site1022]	7.05
TTATATAAAGAATGTACACACAGAAATGCACCCACA [CACACA_site2282]	9.38
AAAATTAAAATAGTAATACACACTTCATAGGAAATG [CACACA_site1762]	6.02
ATATTTAAACGATGGTGTACATATATTACAAGTTGT [XGTACX_site1743]	7.03
ATGCTTTTGTCATGTGCACACACGTATATATTATAT [CACACA_site4163]	11
ATATATATATATAGTGCACACTTAAGAATATAAAGA [CACACA_site4771]	10.3
ATTTTTTTATTTTGTGCACACACATAAAAATATATA [CACACA_site762]	11.4
TTATAATATTAATGTGCACACAATTAAAATATTATA [CACACA_site2046]	10.7
